About 83,000 compounds went through this panel and 20% of them were active in at least one assay; those are over-represented in the sample as a whole.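 Interpretation: 100, growth as untreated; towards 0, rising growth inhibition; 0, no net growth; 0 to -100, cell death. Compounds scoring below 10 were considered active.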 A number with no mark means an inactive call. The source made the active and inactive calls.

The subject of this test is MCF7 breast. The experiment in a line: NCI-60 one-dose screen, 48 h (100 = growth as untreated, 0 = no growth, -100 = all killed). The following applies: 10 µM unless noted. The method, then: Growth inhibition of the MCF7 human tumor cell line is measured as a screen for anti-cancer activity. Cells are grown in 96 well plates and exposed to the test compound for 48 hours. Compounds are tested at a single concentration, which is 10^-5 M for most compounds. The reported endpoint is percent growth (GI% or GIPRCNT), where numbers from 0 - 100% represent growth inhibition, and numbers from -100% - 0 represent cell death. For example, a value of 40 represents 60% growth inhibition. A value of 0 means no net growth occurred over the course of the experiment. A value of -40 indicates 40% of cells at the beginning of the experiment died by the end of the experiment. A value of -100 means all cells are dead at the end of the experiment.
NCI-60 Human Tumor Cell Lines Screen was performed using the standard one-dose NCI protocol, which is described in more detail at https://dtp.cancer.gov/discovery_development/nci-60/default.htm.
Compounds with GIPRCNT values below 10 were considered active. Activity score was based on GIPRCNT using the following formula: […]
Score is 0 for GIPRCNT values of 100 or above, 50 for GIPRCNT values of 0, and 100 for GIPRCNT values of -100.
In the case of `C[C@H](C(=O)N[C@@H](Cc1ccc(-c2ccccc2)cc1)C(=O)NC1CC(C)(C)NC(C)(C)C1)c1ccc(-c2ccccc2)c(F)c1`, the growth was -50.9% (active).

Regarding `COc1ccc(CNC(=O)c2c(C)n([O-])c3cc(F)c(F)cc3[n+]2=O)cc1`, the growth was 55.9%.

Regarding `Cc1cc(C)nc(NS(=O)(=O)c2ccc(Nc3nc4nc(SCc5ccccc5)nc(-c5ccc(O)cc5)c4c(=O)[nH]3)cc2)n1`, the growth is 104%. Turning to `Nc1ccc2c(c1Br)Cc1ccccc1-2`, the growth is 51%.

Regarding `Nc1ccccc1C#Cc1ccccc1C#Cc1ccc(OCCCCCCOc2ccc(C#Cc3ccccc3C#Cc3ccccc3N)cc2)cc1`, the growth is 74.7%. On to `C=CCN(/C=C/CN(CC=C)CC=C)CC=C`, for which the growth is 97%. With `COc1ccc(C2=NN(C=O)C(c3cccc(Nc4ccnc5cc(Cl)ccc45)c3)C2)cc1` (stereo not given), the growth is 15.7%. Take `FC(F)(F)c1ccc(-c2cnc(-c3nn[nH]n3)nc2NC2CCCCCC2)cc1`: the growth was 50.4% [50 µM].

`COP(=O)(OC)C(c1ccc(O)cc1)(c1ccc(O)cc1)c1ccc(O)cc1`: the growth was 109%. Take `c1ccc(Nc2ccc(Nc3nc(-c4ccccc4)nc4ccccc34)cc2)cc1`: the growth is 80.6%. The figure for `COc1ccc(C2=NN(C(N)=S)C(c3ccc4c(c3)OCO4)C2)cc1` (stereo not given) is 10.5%; for `c1cc[n+](Cc2ccnc3ccccc23)cc1` it is 41.1%. For `CC(C)N(Cc1ccccc1)c1c(S)ssc1=S`, the growth is 3.04% (active). On to `COc1ccc(Cl)cc1Nc1nc(C(F)(F)F)ccc1C(=O)N/N=C/c1c(Cl)cccc1Cl`, for which the growth was 185%. Regarding `O=c1c2c(=NCCCN3CCCC3)cc3c(=O)n(CCCN4CCCC4)c(=O)c4c(NCCCN5CCCC5)cc(c(O)n1CCCN1CCCC1)c2c4-3`, the growth is 0.241% (active). As to `Cc1ccc2c(c1)C(=O)/C(=C\Nc1ccc(C(N)=O)cc1)C(O)O2` (stereo not given), the growth is 96.6%. With `C[C@]12CCC(=O)C=C1CC[C@H]1[C@@H]3C[C@@H](O)[C@](O)(C(=O)CO)[C@@]3(C)C[C@H](O)[C@@]12F`, the growth is 86.1%. Turning to `O=C(Nc1ccccc1)c1cc(-n2cnc([N+](=O)[O-])c2)cc(-n2cnc([N+](=O)[O-])c2)n1`, the growth was 116%. The figure for `CCCCCCCCCCCCCCCCNC(=O)Nc1ccc2ccccc2c1` is 94.5%; for `O=Cc1ncc(-c2ccc(C(F)(F)F)cc2)c(NC2CCCCCC2)n1` it is -86.3% [100 µM] (active). With `NC(=N\N=C/Cc1ccccc1)/C(N)=N\N=C\Cc1ccccc1`, the growth is 101%.

With `COc1ccc(CCN2C(=O)CCC3=C2CCCC3=O)cc1OC`, the growth is 92.6%.

Turning to `O=C(C(=O)N1CCOCC1)c1cn(CCCn2cc(C(=O)C(=O)N3CCOCC3)c3ccccc32)c2ccccc12`, the growth is 95.4%. For the compound `COc1cc(C(=O)/C=C/c2cccc(Nc3ccnc4cc(Cl)ccc34)c2)cc(OC)c1OC`, the growth is -40.3% (active). Consider `Cc1ccc(OCC(=O)Nc2ccc(Oc3ccccc3)cc2)c([N+](=O)[O-])n1`, for which the growth was 58.3%. Consider `COc1cnc2c(c1)C(=O)c1c-2n(CCCNC(C)C)c(=O)c2cc(F)ccc12`, for which the growth was -3% (active). In the case of `Cc1[nH]c(=O)[nH]c(=O)c1CCSSCCc1c(C)[nH]c(=O)[nH]c1=O`, the growth is 87.2%. For `COc1ccc(NC(=O)c2ccccc2-c2ccccc2)c(C(N)=O)c1`, the growth is 25.5%. `CC(=O)N1N=C(c2ccc(C(F)(F)F)cc2)CC1c1ccc2c(c1)OCO2` (stereo not given): the growth was 78.6%. The figure for `Cc1ccccc1NC(=O)N/C(N)=N/c1nc2ccccc2s1` is 19%; for `CC1CN(/N=C/c2ccc([N+](=O)[O-])o2)C(=N)O1` (stereo not given) it is 84.8%. The result for `CC1c2ccccc2-c2ccccc2N1C` (stereo not given) reads 99.4%; that for `CC[C@@H](c1ccc(O)c(O)c1)[C@@H](CC)c1ccc(O)c(O)c1`, 98.8%; that for `C#C[C@]1(O)CCC2C3CCc4cc(O)ccc4C3CC[C@@]21C` (stereo not given in full), 34.1%. Take `CCOc1cc(/C=C/C(=O)CC(=O)/C=C/c2ccc(OC(=O)CNc3nc4ccc(OC)cc4s3)c(OCC)c2)ccc1OC(=O)CNc1nc2ccc(OC)cc2s1`: the growth is 9.28% (active). In the case of `[N-]=[N+]=NCc1cccc(/C(O)=C/C(=O)C(=O)O)c1`, the growth was 98.6%. As for `COc1ccc(C2=NN(C(C)=O)C(c3cccc(Nc4ccnc5cc(Cl)ccc45)c3)C2)cc1` (stereo not given), the growth was 37.4%. Regarding `Cc1ccc(S(=O)(=O)N2CCN(C(=O)CSc3nc4ccc(C)cc4[nH]3)CC2)cc1`, the growth is 98.3%. As for `CC(C)CNc1nc(N=[N+]=[N-])nc(NCC(C)C)n1`, the growth is 52.4% [100 µM]. In the case of `COC(=O)c1cc2oc(/C=N\NC(=O)c3cc4oc(C)c(C)c4[nH]3)cc2[nH]1`, the growth is 86.8%.

These data come from PubChem BioAssay (NCI).
